Data as given in the supplement of paper PMC9446081.
± gives the standard deviation of the averaged measurements.

Target: T1, MurF (UniProt P11880)
T1 sequence (whole entry): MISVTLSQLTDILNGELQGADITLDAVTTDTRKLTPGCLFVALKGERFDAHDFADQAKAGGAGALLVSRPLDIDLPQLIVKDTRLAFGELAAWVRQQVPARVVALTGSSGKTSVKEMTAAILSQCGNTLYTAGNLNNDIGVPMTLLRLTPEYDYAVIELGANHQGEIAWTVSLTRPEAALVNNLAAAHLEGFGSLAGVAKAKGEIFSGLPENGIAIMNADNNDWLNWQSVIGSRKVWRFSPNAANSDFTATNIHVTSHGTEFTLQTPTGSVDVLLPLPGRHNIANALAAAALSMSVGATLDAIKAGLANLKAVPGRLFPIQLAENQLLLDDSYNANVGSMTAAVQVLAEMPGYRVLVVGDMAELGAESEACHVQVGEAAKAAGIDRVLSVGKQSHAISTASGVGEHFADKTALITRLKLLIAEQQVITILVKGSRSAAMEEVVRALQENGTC
Experiment: relative enzymatic activity vs untreated control (fraction); higher = less inhibition
Settings: 100 µM; incubation time: 2 h at 37 C
Protocol: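 In vitro enzymatic inhibition assays (ProFoldin kits) for 12 purified essential E. coli enzymes or complexes, each treated with 218 active antibacterial compounds at 100 µM for 2 h at 37°C. Read-outs were fluorescence or absorbance (phosphate detection, dye binding), converted to activity via standard curves and expressed relative to untreated DMSO controls.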

Row | SMILES | relative enzymatic activity
1 | Oc1cc(Cl)ccc1Oc1ccc(Cl)cc1Cl | 1.12 ± 0.27
2 | Cc1c(N)nc([C@H](CC(N)=O)NC[C@@H](N)C(N)=O)nc1C(=O)N[C@H](C(=O)N[C@@H](C)[C@H](O)[C@@H](C)C(=O)N[C@@H](C(=O)NCCc1nc(-c2nc(C(=O)NCCC[S+](C)C)cs2)cs1)[C@@H](C)O)[C@@H](O[C@H]1O[C@H](CO)[C@H](O)[C@@H](O)[C@H]1O[C@H]1O[C@H](CO)[C@@H](O)[C@H](OC(N)=O)[C@@H]1O)c1cnc[nH]1 | 1.15 ± 0.074
3 | COP(=S)(OC)Oc1cc(Cl)c(Cl)cc1Cl | 1.05 ± 0.2
4 | CNC1C(O)C(OC2C(N)CC(N)C(OC3OC(C(C)O)C(O)C(O)C3N)C2O)OCC1(C)O (centres undefined) | 0.95 ± 0.18
5 | CCCCCCCCCCCCCCCC[n+]1ccccc1.[Cl-] | 0.0685 ± 0.0074
6 | CCCCCCCCCCCCCCCC[n+]1ccccc1 | 0.08 ± 0.011
7 | CC(=O)[O][Hg][c]1ccccc1 | 1.08 ± 0.26
8 | Cc1c(N)nc([C@H](CC(N)=O)NC[C@@H](N)C(N)=O)nc1C(=O)N[C@H](C(=O)N[C@@H](C)[C@H](O)[C@@H](C)C(=O)N[C@@H](C(=O)NCCc1nc(-c2nc(C(=O)NCCC[S+](C)C)cs2)cs1)[C@@H](C)O)[C@@H](O[C@H]1O[C@H](CO)[C@H](O)[C@@H](O)[C@H]1O[C@H]1O[C@H](CO)[C@@H](O)[C@H](OC(N)=O)[C@@H]1O)c1c[nH]cn1 | 0.537 ± 0.75
9 | CC(=O)Oc1ccc(Cl)c2cccnc12 | 0.983 ± 0.21
10 | C[CH2][Hg][S]c1ccccc1C(=O)[O-].[Na+] | 0.982 ± 0.28
11 | CCCCCCCCCCCCCCCC[N+](C)(C)C.[Br-] | 0.112 ± 0.021
12 | O=C1C=C2C(=CCOC2O)O1 (centres undefined) | 0.903 ± 0.18
13 | O=S(=O)(O)O.Oc1cccc2cccnc12 | 0.951 ± 0.29
14 | CN(C)[C@@H]1C(=O)C(C(N)=O)=C(O)[C@@]2(O)C(O)=C3C(=O)c4c(O)cccc4[C@](C)(O)[C@H]3C[C@@H]12 | 0.983 ± 0.2
15 | CN[C@H]1C[C@@H](N)[C@H](O)[C@@H](O[C@@H]2O[C@H](CO)[C@H](O)[C@@H]3O[C@@]4(O[C@H]23)O[C@H]([C@@H](N)CO)[C@H](O)[C@H](O)[C@H]4O)[C@@H]1O | 1.17 ± 0.035
16 | Cc1nc2c(=O)n(C)c(=O)nc-2n(C)n1 | 0.965 ± 0.26
17 | O=[N+]([O-])C(Br)(CO)CO | 0.946 ± 0.23
18 | CCn1cc(C(=O)[O-])c(=O)c2cc3c(cc21)OCO3.[K+] | 0.962 ± 0.22
19 | CN1C(=O)[C@]23CC4=CC=C[C@H](O)[C@H]4N2C(=O)[C@@]1(CO)SS3 | 0.973 ± 0.26
20 | CN(C)[C@@H]1C(=O)[C@@H](C(N)=O)C(=O)[C@@]2(O)C(=O)[C@H]3C(=O)c4c(O)ccc(Cl)c4[C@@](C)(O)[C@H]3C[C@@H]12 | 1.2 ± 0.021
21 | CN(C)[C@@H]1C(=O)[C@H](C(N)=O)C(=O)[C@@]2(O)C(=O)[C@@H]3C(=O)c4c(O)cccc4[C@@](C)(O)[C@H]3C[C@@H]12 | 0.998 ± 0.19
22 | O=[N+]([O-])c1ccc(N(CCO)CCO)c2c1no[n+]2[O-] | 0.923 ± 0.15
23 | [O-][n+]1ccccc1[S][Zn][S]c1cccc[n+]1[O-] | 0.973 ± 0.15
24 | Cn1ncnc2c(=O)n(C)c(=O)nc1-2 | 0.797 ± 0.21
